Measured values: the supplement of paper PMC11417369
± gives the standard deviation of the averaged measurements. Over roughly 25,000 sequences, “ln(normalized median fluorescence intensity)” has its median near 7.9; the highest 2% begin near 11. The sample holds the highest values, similar sequences and a random draw of the others, so the mix is not that of the screen.

Test system: PfAP2-I AP2 domain 3 (GST-tagged)
Assay: gcPBM binding intensity (ln(normalized median fluorescence intensity)); higher = stronger DNA binding
How it was run: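 GST-tagged P. falciparum DNA-binding domains produced in E. coli were incubated for 1 h on an Agilent 4 × 180k array of primer-extended double-stranded 36-bp intergenic genomic probes with negative controls. Binding intensity is the highest Masliner-normalised natural-log median intensity across replicate spots of either probe orientation, with bound protein detected by Alexa488 anti-GST antibody at 488 nm.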

Sequence | gcPBM binding intensity (ln)
TATATTAACAAAATGGTGCAATAATTTCTATATTGT [GTGCAC_site9430] | 11.2 ± 0.54
AAATTATAATATAATACACACATAAAAAAAAAATCA [CACACA_site3634] | 7.76 ± 0.45
CTTTTTTTTTTTTTTGCACACACATATATAAATATA [CACACA_site3950] | 9.74 ± 0.042
AGTACATTTTTTTTAATAGGAAAAAAAATATTTATT [TGCATGCA_negctrl_site575] | 7.66 ± 0.57
TGTAAATAATATAATAGTACGCATATTTTTATTGAA [XGTACX_site284] | 7.87 ± 0.17
TAAAAAATAAAATACACACACATATTTATATTTATA [CACACA_site6737] | 7.41 ± 0.4
TTAAAGCACCCATGCACACACACAAAGGAAAAGAAA [CACACA_site233] | 11.1 ± 0.93
AAATTACCCATCCATACACACATATTTTTTTTAATT [CACACA_site2189] | 7.96 ± 0.64
TTAAAATAGATATTAGTGCAAAAAAAAAAAAATAAA | 10.7 ± 0.23
CACCCTTTACACAAGGTGCATACTTTATTATATTTT [GTGCAC_site9778] | 9.305 ± 0.049
TTTTTAACGTATAAGGTGCACTGTATATGGTACTCA | 11 ± 0.33
AAAAAAAAAAAAAGCACACATATAAATATGAATAAA [CACACA_site1393] | 8.39 ± 0.085
TATATATATATATTCACACATAAAAATAAAATAAAA [CACACA_site4774] | 9.2 ± 0.13
TGCTATATAATATGAGCACACATAAGATTTGGTGTT [CACACA_site8148] | 8.05 ± 0.6
ATAAATTTTTAAACAGCACACATAAATATAATATAT [CACACA_site8691] | 8.28 ± 0.4
GTGTGGTTACAGACACGAACACATTTTTTAAATATT [CACACA_negctrl_site83] | 7.83 ± 0.28
TAATTATAATAATAACGTACATATATAAAATGGTGA [XGTACX_site8434] | 8.04 ± 0.34
ATTACACATATAGTAGTGCAATAACTCCAAAAAAAA | 11.4 ± 0.6
TGCACAAAATTATGCACACACCTAAAATTAATTTTT [CACACA_site5596] | 9.98 ± 0.32
CATAATACATATAACACACACAATTATACATAAAAT [CACACA_site3233] | 7.88 ± 0.33
TTAATATAGGGAAAAAAAAGAAAATCGAAAATGTGT [CACACA_negctrl_site834] | 8 ± 0.75

Sequence | gcPBM binding intensity (ln)
TATATTATATATATACTGCACTGTTTTACAAAATTA | 10.8 ± 0.57
TTTTTTTTATGTATCACACATAATTTTTTATTATGA [CACACA_site5534] | 7.63 ± 0.68
TTTCTTTTTTTTTGAAGTACATAAAAATATAAAAAA [XGTACX_site311] | 8.03 ± 0.085
AATATGAAATATATTACACACATTTATATGTTGAAA [CACACA_site1427] | 7.59 ± 0.39
CTTTGTAGTATATTAACACACAACTGTTTATAATAT [CACACA_site6038] | 7.77 ± 0.54
AGTTTGTTTTTTTTTTTTTTTTCCTGTCACAAACAA [CACACA_negctrl_site1093] | 8.22 ± 0.62
AATATAAGTTTATTAGTGCACAGATAAATATATATT [GTGCAC_site9784] | 11.4 ± 0.23
TTATTTTATTTTTTTGTGCACATATATATTTATAAA [GTGCAC_site9615] | 10.86 ± 0.028
AAATAATTAGAAATAGTGCACATAATTAAGGGATAC | 11.5 ± 0.31
TGTTAAAATTATTTGGTGCACTTGTTTTACCTTATT | 10.8 ± 0.48
ATGTAGAAGTAATGCACACATATGTATATATATATA [CACACA_site2494] | 10.9 ± 0.63
TAGGGATTATACCACACACACATACACATAAATATA [CACACA_site3178] | 7.86 ± 0.32
AAAATTAAAATACGTACACACCTTATCTTTTTGGCT [CACACA_site4311] | 8.21 ± 0.19
AAAAATATAATATATGCACACATACATACATATATA [CACACA_site7915] | 9.06 ± 0.057
ATTTATTAATCATATACACACATATATTTGTATTTA [CACACA_site1336] | 7.67 ± 0.49
GAAAAAATAAAATAAAGTACATAACTATAATAAAAA [XGTACX_site4807] | 7.9 ± 0.34
TTTTTTTTTTTAAATACATGCATGTCCTATTTAAAT [TGCATGCA_site494] | 7.92 ± 0.89
AAGAACCATATTTAAACACACATACCTATATAAATA [CACACA_site7553] | 7.68 ± 0.53
TCCCAATTTCTATCCTGTACAGACATAAATATATAC [XGTACX_site5937] | 8.31 ± 0.49
AAAAAAAAAAAAAATATACACACTAATATATTTTTT [CACACA_site815] | 7.98 ± 0.54
TCTTTATATCATCTTTCTAAATATATATATATATAA [CACACA_negctrl_site77] | 7.84 ± 0.55

Sequence | gcPBM binding intensity (ln)
AATATTCAATATAAAGTGCATTATTGTGCCCCTAAT | 11.3 ± 0.64
AATTGTTCTATGATTTGTACACACTTTTTTTTAAAA [XGTACX_site5984] | 8.15 ± 0.52
ATTTAATTTTCATGATGTACTATAGTTTAATGCACA [XGTACX_site1624] | 11.6 ± 1.1
ATAATCAACATTAGGTGTACAAAATATGTATGTTTT [XGTACX_site6696] | 8 ± 0.59
ATGTTCATTATATGCACACATATATATAAATGTAAT [CACACA_site2908] | 9.34 ± 0.3
ATAAGATAGGCATATACACACATTTATTTACAGATA [CACACA_site5754] | 7.71 ± 0.67
TTTTTTTTCATTTTATGTACACATAATTTAATATAT [XGTACX_site5768] | 8.16 ± 0.45
TGTTTTATTTTTTTTGTGCACATACCTTTAGCATCA [GTGCAC_site9812] | 10.64 ± 0.064
ATCAAAAATATAAAAAATATAAACAATTTATTATCA [CACACA_negctrl_site768] | 7.32 ± 0.47
GCTTCTTAATATCATACACACATAGATATATTTATA [CACACA_site5676] | 8.11 ± 0.58
TGAACATCATTTTTATGTACACACACATATACGTTG [XGTACX_site3864] | 7.96 ± 0.28
AATGAGAAGGACTGCACACTAAAATGGAAGGAGAAA [CACACA_site1575] | 8.28 ± 0.79
ATATATATATATATTACACACTTTTTCTTTTTTTTT [CACACA_site2780] | 9.41 ± 0.35
ACAATGAAATATTCATGTACATATAAATAATAGTGT [XGTACX_site3762] | 7.93 ± 0.42
CATTAACAAATAAATGCACACATATATATAAATAAT [CACACA_site7892] | 9.51 ± 0.35
TACAAATTTATATAAAGTACAAAAAATAATAAAAAT [XGTACX_site7355] | 8.1 ± 0.52
ATGTAGAAGTAATGCACACATATGTATTTATATATA [CACACA_site5391] | 10.9 ± 0.68
TTTTTTATTATATAATTGTATATAAAATTATAATTT [GTGCAC_negctrl_site733] | 7.67 ± 0.47
ATAAATCCATGGGTAGTGCGCATTTTTTTTTTTTTT [GTGCAC_site9732] | 9.09 ± 0.41
ACAAAACGAACATACGCATGTGTGTACATTAATATA [TGCATGCA_site922] | 8.14 ± 0.099
ACATATATTGTACATACACACCTATATAAATATCCT [CACACA_site7503] | 8.24 ± 0.54
